Compound activity as filed in PubChem BioAssay.
DT40 TDP1 no CPT = qHTS for Inhibitors of human tyrosyl-DNA phosphodiesterase 1 (TDP1): qHTS in cells in absence of CPT; DT40 Tdp1-/- hTDP1 cells, no CPT, ATP luminescence, 48 h; Potency, µM (doses to about 46.2 µM), without a hit: at the highest dose activity change, negative = growth inhibition, actives largely listed as inhibitors; 420,000 compounds, 15% hits; also: % is scaled to controls: 0 for no effect and ±100 for the full control effect; nearly all actives have a fitted effect of over 55% in size
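Chicken DT40 Tdp1-/- cells stably complemented with human TDP1 were seeded at 400 cells/well with DMSO in place of 20 nM camptothecin. After compound pinning, cells grew at least 48 hr at 37 °C; viability read by CellTiter-Glo luminescence.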
ATXN2 expr inh = Primary qHTS for Inhibitors of ATXN expression; Potency, µM (top dose mostly 57 µM), without a hit: top-dose activity change, negative = inhibition, most hits filed as inhibitors; HEK-293 ATXN2-luciferase reporter, luminescence, 24 h; 360,000 compounds, 0.72% hits; also: % is scaled to controls: 0 for no effect and ±100 for the full control effect; nearly all actives have a fitted effect of over 55% in size
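qHTS (up to 57 uM final) was run with 24 h compound exposure of reporter cells at 37 °C. Each well was multiplexed: SteadyGlo luminescence measured ATXN2-luciferase expression after a fluorogenic Gly-Phe-AFC viability readout (25 uM final).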
TGFb inhibitor = qHTS for Inhibitors of TGF-b; Potency, µM (series often up to 46.1 µM), for the others: at the top dose activity, negative = inhibition, most hits filed as inhibitors; 410,000 compounds, 1.2% hits; HepG2 CAGA-GFP TGF-b/SMAD3 reporter, GFP fluorescence, 18 h; TGF-beta stimulated, 500 pg/mL final; AID 588855, 2011; also: % is scaled to controls: 0 for no effect and ±100 for the full control effect; nearly all actives have a fitted effect of over 65% in size
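Cell-based qHTS in HEPG2 carrying a CAGA-GFP Smad reporter; compounds added before 500 pg/mL final TGF-beta, 18 h incubation at 37 degrees C, GFP fluorescence quantified per cell by imaging cytometry.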
HepG2 viability = qHTS for Inhibitors of TGF-b: Cytotox Counterscreen; HepG2 CAGA-GFP viability, ATP luminescence, 18 h; Potency, µM (highest dose often 46.1 µM), for the others: top-dose activity change, negative = cytotoxicity, most hits filed as cytotoxic; 410,000 compounds, 0.76% hits; AID 588856, 2011
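CellTiter-Glo luminescence gave cytotoxicity after 18 hours at 37 degrees C. The cells were HepG2 CAGA-GFP in 1% FBS DMEM, stimulated with 500 pg/mL TGF-beta after compound addition. %Activity was normalised to no-cell wells (complete cell-killing) and DMSO (no toxicity), and curves were fitted and classified.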
DT40 TDP1 CPT = qHTS for Inhibitors of human tyrosyl-DNA phosphodiesterase 1 (TDP1): qHTS in cells in presence of CPT; AID 686979, 2013; Potency, µM (titrated, usually from 46.2 µM), for inactives: at the top dose activity change, negative = growth inhibition, hits mostly inhibitors; 420,000 compounds, 12% hits; chicken DT40 Tdp1-/-;hTDP1 cells + 20 nM CPT, ATP luminescence, 48 h; also: % is scaled to controls: 0 for no effect and ±100 for the full control effect; nearly all actives have a fitted effect of over 55% in size
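Chicken DT40 Tdp1-/- cells complemented with human TDP1, 400 cells/well, exposed to compounds plus 20 nM camptothecin for at least 48 h at 37 C; viability read as ATP content by CellTiter-Glo luminescence.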
S2 tox = Viability Counterscreen for Primary qHTS for Inhibitors of ATXN expression; S2 cells (HEK-293 line with an ATXN2-luciferase reporter) viability, CellTiter-Fluor protease fluorescence, 24 h; Potency, µM (top dose mostly 56.7 µM), hits mostly cytotoxic; 400,000 compounds, 0.49% hits; also: nearly all actives have a fitted effect of over 40% in size
The depositor's hits bear a star; i = inactive; ? = inconclusive; nt = not tested or not shown. Shown are actives, neighbours in structure and some others; about 17% of the full set was active somewhere. Calls follow the shape of the dose curve; as a rule, active = well fitted curve in the direction sought with a large enough effect; inconclusive = small, poorly fitted or top-dose-only effect, or another doubt; inactive = no such curve, though single readings can be large; an effect the other way counts as inactive or inconclusive. Potency is read from the fitted curve at half-maximal effect.

SMILES | DT40 TDP1 no CPT | ATXN2 expr inh | TGFb inhibitor | HepG2 viability | DT40 TDP1 CPT | S2 tox
CCOC(=O)c1cnc2ccccc2c1Nc1cccc(OC)c1 | 16.4µM* | -30.6% | -13.5% | -10.8% | ? | ?
CN1CCN(S(=O)(=O)c2cccc(C(=O)Nc3sc4c(c3C(N)=O)CCCC4)c2)CC1 | ? | -10.6% | -8.1% | -25.0% | ? | i
CC1CCN(CCCNC(=O)c2ccc3c(Cl)c4c(nc3c2)CCCC4)CC1 | 3.66µM* | ? | -5.2% | -10.1% | 13µM* | ?
O=C(O)/C=C/c1cccc(NS(=O)(=O)c2ccccc2)c1 | 7.1% | -14.0% | 5.8% | 9.1% | 2.0% | i
COC(=O)c1ccc(CCc2cc(O)c(Br)cc2O)cc1 | 2.31µM* | ? | ? | -29.1% | 2.06µM* | ?
COc1cc2ccc(=O)oc2c(CC=C(C)C)c1OC | -20.1% | 0.0% | 2.7% | -2.3% | -24.7% | i
O=C(Nc1ccc2c(c1)CCO2)Nc1nnc([C@H]2C[C@H](O)[C@@H](CO)O2)s1 | 5.0% | -0.3% | -18.8% | -1.6% | -19.6% | i
CC(C)=CCCC(C)CN1CCC(N2CCC(C(=O)NC(C)C)CC2)CC1 (stereo not given) | 16.4µM* | nt | -17.5% | -23.7% | 23.1µM* | i
COc1cc2c(cc1OC)CN(CCc1ccc(NC(=O)c3cccc4c(=O)c5cccc(OC)c5[nH]c34)cc1)CC2 | nt | 9.5% | nt | nt | nt | nt
C[S+](C)CCC(N)C(=O)O (stereo not given) | -21.6% | nt | nt | nt | 14.5% | nt
CCC(=O)N1CCC1(C)C(=O)Nc1ccccc1 (stereo not given) | 1.4% | 4.7% | 23.0% | 1.0% | 0.1% | i
COC(=O)CSc1nnc(COc2cccc3ccccc23)o1 | -13.3% | -10.8% | 7.3% | 2.0% | -5.1% | i
Cc1ccc(NC(=O)C2CCCN2C(=O)c2cccs2)c(C)c1 (stereo not given) | 1.4% | 5.9% | 4.4% | -7.7% | -6.3% | i
Cn1c(CCNC(=O)c2ccco2)nc2cc(NS(=O)(=O)c3ccccc3)ccc21 | ? | -4.2% | -24.1% | 4.3% | 20.6µM* | i
Cc1ccc(-c2nc3cccnc3s2)cc1NC(=O)C1c2ccccc2Oc2ccccc21 | ? | 50.4% | 1.1% | -5.2% | ? | i
CCc1ccc(NS(=O)(=O)c2c(C)nc3sc(CC)nn3c2=O)cc1 | 13µM* | -9.2% | -3.0% | -12.0% | ? | i
COc1ccc(/C=C2\SC(=S)N(CC(=O)N3CCN(C)CC3)C2=O)cc1 | 20.6µM* | 77.9% | -6.8% | -3.0% | ? | ?
Nn1c(SC/C=C/c2ccccc2)nnc1-c1cccnc1 | -16.9% | 5.6% | 17.7% | -18.0% | -1.5% | i
Cc1nc(NC(=O)c2cccnc2Cl)sc1C | ? | nt | -6.9% | -18.1% | -1.5% | ?
NC(=S)N=Nc1c(O)n(Cc2ccc(F)cc2)c2ccccc12 | ? | ? | -9.7% | -25.2% | 16.4µM* | ?
Nc1cc(S(=O)(=O)N2CCOCC2)ccc1N1CCCCC1 | ? | -5.1% | -9.5% | -2.6% | 23.1µM* | i
COc1ccc(NC(=O)Nc2cccc(OC)c2)cc1 | -0.9% | 87.9% | 6.5% | 0.4% | -15.8% | i
Nc1[nH]c(=S)nc2nnsc12 | 11.2µM* | nt | -7.0% | -7.0% | 11.2µM* | nt
CC(=O)c1cn(CC(=O)Nc2ccc(C)cc2C)c2ccccc12 | 5.8µM* | ? | 1.4% | -9.1% | 5.17µM* | i
CCCCn1c(=N)n(CC(=O)c2ccc(Br)s2)c2ccccc21 | 4.11µM* | nt | ? | -102.9% | 5.17µM* | nt
SMILES | DT40 TDP1 no CPT | ATXN2 expr inh | TGFb inhibitor | HepG2 viability | DT40 TDP1 CPT | S2 tox
COCCNc1nc(-c2ccc(Cl)cc2C)c2sccc2n1 | ? | -9.5% | -16.2% | -0.1% | ? | i
CCCOc1cccc(C(=O)N(Cc2ccc(C)o2)C2CCS(=O)(=O)C2)c1 (stereo not given) | ? | nt | nt | -21.9% | ? | nt
O=C(C[n+]1cc(-c2ccc(F)cc2)n2c1CCC2)Nc1nc(-c2ccccc2)cs1 | ? | 25.6% | 10.5% | 5.0% | ? | i
COc1cccc(NC(=O)C(c2ccccc2)N2CCCCC2)c1 (stereo not given) | ? | -23.5% | -1.7% | -0.3% | -27.8% | i
CCCS(=O)(=O)NC(=O)C1(C)CCN(C(=O)c2c(F)ccc(C)c2F)C1 (stereo not given) | 5.3% | 12.7% | 7.0% | -33.8% | 2.6% | i
CC(C)OCc1cc(CN2CCN(c3cccc(C(F)(F)F)c3)CC2)c(O)c2ncccc12 | 4.61µM* | nt | 1.58µM* | -52.6% | 4.61µM* | nt
Cc1ccsc1CN(C(=O)c1oc2ccccc2c1C)C1CCS(=O)(=O)C1 (stereo not given) | 5.17µM* | nt | nt | -28.2% | 8.2µM* | nt
Cn1nc(C(=O)NCc2ccc(F)cc2)c2c1-c1ccccc1SC2 | ? | nt | ? | -11.3% | ? | nt
CC1CCN(c2oc(/C=C/c3ccc(F)cc3)nc2C#N)CC1 | 14.6µM* | 25.6% | 8.7% | -6.4% | ? | i
CN1CCCC(OC(=O)c2ccc(S(=O)(=O)N(C)C)cc2)C1 (stereo not given) | -10.0% | nt | -14.5% | -7.4% | -2.0% | i
Cc1cc(C)c2c(CC(=O)Nc3ccc(S(=O)(=O)N4CCCC(C)C4)cc3)coc2c1 (stereo not given) | 23.1µM* | -11.6% | ? | -13.0% | ? | i
CNC(C)C#Cc1ccc2c(=O)c3cc(C)c(C)cc3oc2c1 (stereo not given) | 29.1µM* | -2.4% | ? | -4.5% | ? | i
O=C(O)C1CCCN1c1nc(-c2ccc(Cl)c(Cl)c2)cc(C(F)(F)F)n1 (stereo not given) | 20.6µM* | -8.7% | ? | -13.9% | 14.6µM* | i
O=C(O)CNc1nc(-c2ccccc2)nc2ccccc12 | -15.0% | -3.9% | 3.1% | -5.3% | -6.8% | i
COc1cccc(C(C)(O)c2nc(-c3ccccc3C)cs2)c1 (stereo not given) | ? | 0.1% | ? | -30.2% | ? | i
CCn1cc(Cl)c(C(=O)Nc2c(C)nn(Cc3c(F)c(F)c(F)c(F)c3F)c2C)n1 | ? | -3.2% | 0.0% | -1.0% | 14.6µM* | i
